According to PubChem BioAssay (NCATS):
Records with an inconclusive call do not appear. Activity calls are given as the source filed them. Unless noted, calls follow the shape of the dose curve; as a rule, active = well fitted curve in the direction sought with a large enough effect; inconclusive = small, poorly fitted or top-dose-only effect, or another doubt; inactive = no such curve, though single readings can be large; an effect the other way counts as inactive or inconclusive.

Columns and labels:
[1] = target: Rap guanine nucleotide exchange factor 3 (Homo sapiens) (UniProt O95398); test: Confirmatory qHTS for antagonist of cAMP-regulated guanine nucleotide exchange factor 3 (EPAC1) (AID 1645880); also: nearly all actives have a fitted effect of over 55% in size
Sequence of Rap guanine nucleotide exchange factor 3 (Homo sapiens) (O95398 whole entry, looked up): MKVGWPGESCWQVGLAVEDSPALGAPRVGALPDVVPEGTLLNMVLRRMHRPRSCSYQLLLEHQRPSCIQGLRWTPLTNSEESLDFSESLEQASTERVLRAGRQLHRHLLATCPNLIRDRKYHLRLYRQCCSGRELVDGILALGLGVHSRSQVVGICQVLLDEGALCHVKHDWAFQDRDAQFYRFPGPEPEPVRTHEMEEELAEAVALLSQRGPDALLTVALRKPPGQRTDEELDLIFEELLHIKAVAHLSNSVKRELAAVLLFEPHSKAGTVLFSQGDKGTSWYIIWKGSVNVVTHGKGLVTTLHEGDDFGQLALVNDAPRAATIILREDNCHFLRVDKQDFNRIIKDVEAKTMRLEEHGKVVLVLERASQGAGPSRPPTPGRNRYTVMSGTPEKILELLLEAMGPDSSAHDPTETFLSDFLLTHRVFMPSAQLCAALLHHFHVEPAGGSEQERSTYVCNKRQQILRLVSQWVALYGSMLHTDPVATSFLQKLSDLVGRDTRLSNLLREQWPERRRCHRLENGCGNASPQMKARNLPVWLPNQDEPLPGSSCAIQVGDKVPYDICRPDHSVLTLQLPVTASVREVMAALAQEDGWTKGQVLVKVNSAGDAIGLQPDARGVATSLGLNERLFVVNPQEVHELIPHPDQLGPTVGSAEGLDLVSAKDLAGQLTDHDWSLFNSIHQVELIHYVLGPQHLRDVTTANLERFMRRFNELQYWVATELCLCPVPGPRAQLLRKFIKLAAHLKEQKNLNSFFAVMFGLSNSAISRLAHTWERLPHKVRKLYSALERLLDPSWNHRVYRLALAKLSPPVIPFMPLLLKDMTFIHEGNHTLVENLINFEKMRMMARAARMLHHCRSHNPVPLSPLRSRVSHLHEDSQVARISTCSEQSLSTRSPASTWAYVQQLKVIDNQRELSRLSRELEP
Outline: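 Nucleotide exchange uses 100 nM EPAC1, 250 nM RAP1B-BODIPY-GDP and 50 uM GDP, with compounds in a concentration-titration series. After 5 min at room temperature, fluorescence (480 nm ex/540 nm em) is read every 5 min for 30 min. Data are normalized to control ATA and DMSO.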

[2] = target: Rap guanine nucleotide exchange factor 3 (Homo sapiens) (UniProt O95398); test: Confirmatory qHTS for agonist of cAMP-regulated guanine nucleotide exchange factor 3 (EPAC1) (AID 1645881);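 also: EPAC1 catalysed release of BODIPY-GDP from Rap1B seen as fluorescence loss; nearly all actives have a fitted effect of over 75% in size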
[3] = target: Rap guanine nucleotide exchange factor 4 (Homo sapiens) (UniProt Q8WZA2); test: Confirmatory qHTS for agonist of cAMP-regulated guanine nucleotide exchange factor 4 (EPAC2) (AID 1645884);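 also: nucleotide exchange releases bodipy-GDP from Rap1 and this lowers its fluorescence; nearly all actives have a fitted effect of over 65% in size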
Sequence of Rap guanine nucleotide exchange factor 4 (Homo sapiens) (Q8WZA2 whole entry, looked up): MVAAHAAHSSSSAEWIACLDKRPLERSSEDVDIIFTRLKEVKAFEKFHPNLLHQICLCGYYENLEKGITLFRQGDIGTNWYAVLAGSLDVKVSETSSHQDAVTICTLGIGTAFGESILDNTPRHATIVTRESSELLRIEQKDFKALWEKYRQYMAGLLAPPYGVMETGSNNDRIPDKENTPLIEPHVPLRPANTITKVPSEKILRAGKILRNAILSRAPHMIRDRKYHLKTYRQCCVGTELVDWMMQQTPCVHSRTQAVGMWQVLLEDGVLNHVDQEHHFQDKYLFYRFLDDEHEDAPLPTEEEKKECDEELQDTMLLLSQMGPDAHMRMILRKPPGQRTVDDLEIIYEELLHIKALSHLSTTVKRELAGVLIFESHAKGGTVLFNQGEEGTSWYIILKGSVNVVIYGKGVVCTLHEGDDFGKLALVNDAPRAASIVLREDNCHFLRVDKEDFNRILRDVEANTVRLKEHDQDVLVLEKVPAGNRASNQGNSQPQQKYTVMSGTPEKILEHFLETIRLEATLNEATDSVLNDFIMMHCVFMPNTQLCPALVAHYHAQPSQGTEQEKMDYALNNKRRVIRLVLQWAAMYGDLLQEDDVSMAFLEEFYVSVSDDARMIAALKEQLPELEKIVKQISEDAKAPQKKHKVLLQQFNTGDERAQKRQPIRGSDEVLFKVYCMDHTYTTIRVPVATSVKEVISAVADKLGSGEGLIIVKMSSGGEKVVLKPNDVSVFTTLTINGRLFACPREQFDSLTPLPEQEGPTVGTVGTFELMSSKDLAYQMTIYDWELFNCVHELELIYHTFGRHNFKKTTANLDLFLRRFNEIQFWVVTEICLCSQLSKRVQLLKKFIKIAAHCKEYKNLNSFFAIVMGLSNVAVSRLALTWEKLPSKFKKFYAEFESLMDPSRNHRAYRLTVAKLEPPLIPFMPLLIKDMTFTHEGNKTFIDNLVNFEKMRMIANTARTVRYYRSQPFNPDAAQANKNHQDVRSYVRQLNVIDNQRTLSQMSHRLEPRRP

[4] = target: Rap guanine nucleotide exchange factor 4 (Homo sapiens) (UniProt Q8WZA2); test: Confirmatory qHTS for antagonist of cAMP-regulated guanine nucleotide exchange factor 4 (EPAC2) (AID 1645885); also: nearly all actives have a fitted effect of over 25% in size
[5] = target: Rap guanine nucleotide exchange factor 3 (Homo sapiens) (UniProt O95398); test: Counterscreen qHTS for agonist of cAMP-regulated guanine nucleotide exchange factor 3 (EPAC1) (AID 1645889); also: nearly all actives have a fitted effect of over 40% in size
Outline: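 Measured: fluorescence of BODIPY-GDP bound to Rap1B, which falls as exchange proceeds. Conditions include 50 uM competing GDP, 5 and 30 min reads, and a later cAMP challenge for antagonist detection.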

[6] = target: Cytochrome P450 3A4 (Homo sapiens) (UniProt P08684); test: qHTS Assay for Inhibitors and Substrates of Cytochrome P450 3A4 (AID 884); also: series mostly up to about 57 µM; nearly all actives have a fitted effect of over 50% in size
Sequence of Cytochrome P450 3A4 (Homo sapiens) (P08684 whole entry, looked up): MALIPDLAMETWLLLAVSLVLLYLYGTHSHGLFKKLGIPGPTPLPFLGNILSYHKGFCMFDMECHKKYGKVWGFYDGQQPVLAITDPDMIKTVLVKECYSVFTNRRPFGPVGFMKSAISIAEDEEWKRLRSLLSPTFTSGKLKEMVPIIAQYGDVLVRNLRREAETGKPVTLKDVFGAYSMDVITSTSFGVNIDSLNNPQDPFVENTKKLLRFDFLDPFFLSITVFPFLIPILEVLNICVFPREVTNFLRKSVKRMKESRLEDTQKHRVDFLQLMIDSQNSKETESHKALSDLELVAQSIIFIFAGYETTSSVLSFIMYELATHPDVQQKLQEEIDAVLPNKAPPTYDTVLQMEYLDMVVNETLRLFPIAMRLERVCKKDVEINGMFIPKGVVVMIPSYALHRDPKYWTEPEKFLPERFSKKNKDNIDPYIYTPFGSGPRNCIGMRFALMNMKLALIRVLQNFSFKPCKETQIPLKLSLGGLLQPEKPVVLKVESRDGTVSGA
Outline: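 20 nM human CYP3A4 with 25 uM Luciferin-PPXE (at KM) in 200 mM KPO4, preincubated 10 min with compound; NADPH regeneration started a 60 min RT reaction. Luciferin detected by luminescence, normalized to 57 uM ketoconazole as full inhibition.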

[7] = Confirmation and Secondary Assay for Modulators of Hemoglobin Beta Chain Splicing at IVS2 654 locus (AID 910);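 also: per-well total GFP intensity by laser scanning cytometry after 2-day treatment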
Outline: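 HeLa cells stably carrying EGFP interrupted by mutant beta-globin IVS2-654 intron (CMV-driven) were treated with compound for 2 days at 37C; corrected splicing was scored as total peak GFP intensity per well (488 nm excitation, 500-520 nm emission).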

[8] = Confirmation and Secondary Assay for Modulators of Hemoglobin Beta Chain Splicing at IVS2 705 locus (AID 930);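 also: HeLa cells stably expressing the EGFP-705 splicing reporter; GFP fluorescence per well restored by corrected splicing of the IVS2-705 intron in EGFP; series mostly up to about 46 µM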
Outline: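 Stable HeLa line with EGFP disrupted by mutant beta-globin intron 2 (705). Overnight attachment, then 2 days of compound at 37C, 5% CO2. Signal: peak GFP intensity summed over objects 5-250 µm.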

[9] = target: Ubiquitin carboxyl-terminal hydrolase 1 (Homo sapiens) (UniProt O94782); test: Inhibitors of USP1/UAF1: Pilot qHTS (AID 504865);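 also: rhodamine fluorescence freed from ubiquitin-rhodamine substrate followed over time; top concentration of the series differs between compounds; nearly all actives have a fitted effect of over 35% in size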
Sequence of Ubiquitin carboxyl-terminal hydrolase 1 (Homo sapiens) (O94782 whole entry, looked up): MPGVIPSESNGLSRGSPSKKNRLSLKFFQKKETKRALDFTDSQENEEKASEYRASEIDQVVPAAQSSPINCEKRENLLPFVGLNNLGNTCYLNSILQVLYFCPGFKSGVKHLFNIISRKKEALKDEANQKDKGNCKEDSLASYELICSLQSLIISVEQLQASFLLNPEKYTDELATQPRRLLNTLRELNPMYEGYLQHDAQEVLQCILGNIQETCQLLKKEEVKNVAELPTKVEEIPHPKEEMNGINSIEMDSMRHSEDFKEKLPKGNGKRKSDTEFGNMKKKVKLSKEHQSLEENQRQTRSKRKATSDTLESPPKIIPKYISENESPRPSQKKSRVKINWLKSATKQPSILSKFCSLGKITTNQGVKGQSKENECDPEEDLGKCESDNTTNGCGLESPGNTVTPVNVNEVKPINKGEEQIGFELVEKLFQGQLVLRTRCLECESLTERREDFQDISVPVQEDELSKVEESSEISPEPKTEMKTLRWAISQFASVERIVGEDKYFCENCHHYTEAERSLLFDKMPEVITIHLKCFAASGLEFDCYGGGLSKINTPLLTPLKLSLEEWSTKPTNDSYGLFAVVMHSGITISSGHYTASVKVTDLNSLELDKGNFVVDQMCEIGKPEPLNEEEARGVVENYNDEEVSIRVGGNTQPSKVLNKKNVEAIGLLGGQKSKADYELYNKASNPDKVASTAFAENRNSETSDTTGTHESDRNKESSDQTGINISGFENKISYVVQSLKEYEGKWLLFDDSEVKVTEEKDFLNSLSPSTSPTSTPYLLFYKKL
Outline: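 Deubiquitinase activity followed as kinetic rhodamine fluorescence release from 150 nM Ub-Rho. 1 nM USP1/UAF1 with compound, after 15 min room-temperature preincubation, in HEPES pH 7.8 buffer containing TCEP, EDTA, BSA and Tween-20.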

[10] = target: Glucocorticoid receptor (Homo sapiens) (UniProt P04150); test: GR-GFP Redistribution (AID 450;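 active = compounds whose dose series gives a full or clear partial fitted curve of increased nuclear translocation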; also: potency is read from the fitted curve at half-maximal effect); settings: U2OS GR-GFP nuclear translocation, laser cytometry, 2 h
Sequence of Glucocorticoid receptor (Homo sapiens) (P04150 whole entry, looked up, the tested form may be a part): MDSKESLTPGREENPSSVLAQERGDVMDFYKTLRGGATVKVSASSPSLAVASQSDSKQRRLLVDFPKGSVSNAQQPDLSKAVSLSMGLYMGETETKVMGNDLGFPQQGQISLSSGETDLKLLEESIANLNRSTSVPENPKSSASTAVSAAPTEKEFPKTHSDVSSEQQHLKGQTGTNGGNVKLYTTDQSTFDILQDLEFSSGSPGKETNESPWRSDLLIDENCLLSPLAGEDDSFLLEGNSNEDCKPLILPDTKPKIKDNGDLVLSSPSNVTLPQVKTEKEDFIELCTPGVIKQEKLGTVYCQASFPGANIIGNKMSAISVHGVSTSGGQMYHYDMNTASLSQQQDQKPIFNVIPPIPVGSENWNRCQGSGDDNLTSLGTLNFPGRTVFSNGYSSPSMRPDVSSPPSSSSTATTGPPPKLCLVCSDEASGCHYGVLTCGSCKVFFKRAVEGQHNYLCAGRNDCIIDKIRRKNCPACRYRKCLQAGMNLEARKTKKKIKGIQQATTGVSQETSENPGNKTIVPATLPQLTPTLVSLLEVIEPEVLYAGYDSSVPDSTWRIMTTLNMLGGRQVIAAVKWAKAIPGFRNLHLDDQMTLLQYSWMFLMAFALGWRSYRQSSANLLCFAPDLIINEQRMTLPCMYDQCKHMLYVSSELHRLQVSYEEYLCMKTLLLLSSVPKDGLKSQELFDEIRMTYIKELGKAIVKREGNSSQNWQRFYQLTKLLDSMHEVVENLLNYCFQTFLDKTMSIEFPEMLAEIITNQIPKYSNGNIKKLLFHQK

[11] = target: Glucocorticoid receptor (Homo sapiens) (UniProt P04150); test: GR-EFC Redistribution (AID 451; calls by dose curve; also: potency is read from the fitted curve at half-maximal effect); settings: CHO-K1 GR-EFC translocation, beta-gal luminescence, 2 h
Outline: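 CHO-K1 cells stably expressing nuclear-localized β-gal enzyme acceptor and GR fused C-terminally to the enzyme donor fragment; ligand-driven nuclear translocation restores β-gal by complementation. Compounds titrated up to 46 uM final, 2 h at 37 °C; luminescence read.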

Measured: Potency

CCOC(=O)N(C)c1c(CC)nc2c(OCc3ccc(OC(F)F)cc3)cccn12
inactive: [1] | [2] | [3] | [4] | [5]

O=c1[nH]c(=O)c2nc(Br)n(C3OC(CO)C(O)C3O)c2[nH]1 (stereo not given)
inactive: [6] | [7] | [8] | [9]

COc1c(-c2ccccc2)oc2c(ccc3occc32)c1=O
inactive: [10] > 46 µM | [11] > 46 µM | [1] | [2] | [3] | [5]
